Data as given in PubChem BioAssay AID624449 (Southern Research Specialized Biocontainment Screening …, 2012).
Entries with a potency or affinity are not part of this list. Activity calls are given as the source filed them. No rule for the calls is given here.

Test: VEEV TC-83 cytopathic effect inhibition, confirmation, cell-based, TC-83 strain, set 6 (AID 624449)
Conditions: VEEV TC-83 infected cells; series mostly up to 25 µM

For CCN1CCN(Cc2nc3ccc(C(=O)O)cc3c(=O)n2-c2ccccc2)CC1, which outcome is on record?
The outcome was “inactive”.

Which outcome does the source give for COc1ccccc1-n1c(CN2CCNCC2)nc2ccc([N+](=O)[O-])cc2c1=O here?
Its outcome is “inactive”.

Which outcome does the source give for CCN1CCN(Cc2nc3ccc([N+](=O)[O-])cc3c(=O)n2C)CC1 here?
Its outcome is “inactive”.
